Data taken from PubChem BioAssay (NCI).
This is part of a sample that, as a whole, favours compounds with a hit. Of some 83,000 tested, about 20% had one in any assay.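 Values shown are percent growth following 48 h exposure of cells in 96-well plates to a single concentration of compound; below 10 was considered active.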 A number with no mark means an inactive call. The source made the active and inactive calls.

system: OVCAR-3 ovarian; experiment: NCI-60 one-dose screen, 48 h (100 = growth as untreated, 0 = no growth, -100 = all killed); details: 10 µM

Q: How did the growth turn out when `NS(=O)(=O)Oc1ccc(NC(=O)C2CCCCCC2)cc1` was run?
A: 102%

Q: For `O=C(CSc1nnc(-c2cccnc2SCc2ccccc2)o1)Nc1nc(Cl)cc(Cl)n1`, which growth is on record?
A: 106%

Q: With `O=C1/C=C/[C@@H](O)[C@@H]2C[C@@H](O)C[C@H]2/C=C/CCC[C@H](CCc2ccc(NC(=S)Nc3ccc4c(c3)C(=O)OC43c4ccc(O)cc4Oc4cc(O)ccc43)cc2)O1` as the compound, how does the growth read?
A: -0.249% (active)

Q: `O=C(CCl)Nc1ccc(Cc2ccc(NC(=O)CCl)cc2)cc1` was tested. Which growth did it give?
A: -32.8% (active)

Q: How did the growth turn out when `Cc1cc(Cl)ccc1Nc1nc(C(F)(F)F)ccc1C(=O)N/N=C/c1c(Cl)cccc1Cl` was run?
A: -2.74% (active)

Q: Which growth does the source give for `COc1ccc2c(c1)C(=O)/C(=C/c1ccc([N+](=O)[O-])o1)O2` here?
A: -84.5% (active)

Q: `S=C(SSC(=S)N(c1ccccc1)c1ccccc1)N(c1ccccc1)c1ccccc1` was tested. Which growth did it give?
A: 102%

Q: With `CC(C)=CCC/C(C)=C/CC/C(C)=C/CC/C=C(\C)CC/C=C(\C)CCC(=O)Nc1ccn(C2OC(CO)C(O)C2(F)F)c(=O)n1` (stereo unspecified) as the compound, how does the growth read?
A: 40.2%

Q: Which growth does the source give for `c1ccc(/C(=N\Nc2ccc3ccccc3n2)c2ccccn2)cc1` here?
A: 22.1%

Q: With `c1ccc(CSc2ncccc2-c2nnc(SCCN3CCOCC3)o2)cc1` as the compound, how does the growth read?
A: 120%

Q: With `CN(C)c1ncnc2c1nnn2C1OC(CO)C(O)C1O` (stereo unspecified) as the compound, how does the growth read?
A: -18.8% (active)

Q: How did the growth turn out when `COc1ccccc1/C=N\N/C(N)=N\N=C\c1ccccc1OC` was run?
A: -13.2% (active)

Q: Which growth does the source give for `COc1cc(/C=C/c2cc(/C=C/c3ccc(O)c(OC)c3)nc(N)n2)ccc1O` here?
A: -7.57% (active)

Q: For `O=C(/C=C/c1cccc(B(O)O)c1)c1cccc(B(O)O)c1`, which growth is on record?
A: -28.2% (active)

Q: How did the growth turn out when `CN(C)CCC1(c2ccccc2)CCN(C)C1=O` (stereo unspecified) was run?
A: 99.5%

Q: `COc1ccc(/C=C/c2nnc(/C=C/c3ccc(OC)c(OC)c3)o2)cc1OC` was tested. Which growth did it give?
A: 17.6%

Q: `CN(C)c1ccc(/C=N/NC(=O)c2ccccc2Nc2cccc(C(F)(F)F)c2)cc1` was tested. Which growth did it give?
A: 87.7%

Q: For `CN(C)CCOc1ccc(-c2nc3sccn3c2-c2ccnc(S(C)(=O)=O)n2)cc1`, which growth is on record?
A: 115%

Q: `COc1ccc(CCN2CCC(Nc3nc4ccccc4n3Cc3ccc(F)cc3)CC2)cc1` was tested. Which growth did it give?
A: 28.3%

Q: `O=C(CN(C1CCCCC1)C1CCCCC1)Nc1ccc(S(=O)(=O)c2ccc(NC(=O)CN(C3CCCCC3)C3CCCCC3)cc2)cc1` was tested. Which growth did it give?
A: -85.2% (active)

Q: `COc1ccc2nc(-c3ccc(Cl)cc3)cc(-c3nnc(SC/C(=N\O)c4ccccc4)n3-c3ccccc3)c2c1` was tested. Which growth did it give?
A: 86.4%

Q: `Cc1cc(CSc2ccccc2C(=O)N2CC=C(c3ccccc3)CC2)on1` was tested. Which growth did it give?
A: 107%

Q: `CCOC(=O)c1cc(C(=O)c2cc(OC)c(OC)c(OC)c2)n2nc(C)ccc12` was tested. Which growth did it give?
A: 12.5%

Q: For `O=C(O)c1ccc(-n2cc(CNc3ccc(Cl)cc3)c(-c3ccccc3)n2)cc1`, which growth is on record?
A: 98.6%

Q: `CNC(=O)c1cc(Oc2ccc3c(c2)sc2nc(-c4ccc(N)cc4)cn23)ccn1` was tested. Which growth did it give?
A: 1.42% (active)

Q: With `Nc1ccc(CC[C@H]2CCC/C=C/[C@@H]3C[C@H](O)C[C@H]3[C@H](O)/C=C/C(=O)O2)cc1` as the compound, how does the growth read?
A: -13.4% (active)

Q: `CNC(=O)c1cn(C2CC2)c2cc(N3CCN(C(=O)c4cc(OC)c(OC)c(OC)c4)CC3)c(F)cc2c1=O` was tested. Which growth did it give?
A: 106%

Q: How did the growth turn out when `CN1CCN(C2=Nc3ccccc3Oc3ccc(Cl)cc32)CC1` was run?
A: 104%

Q: For `COc1ccc(Cc2cnc(N)nc2N)cc1OC`, which growth is on record?
A: 106%

Q: How did the growth turn out when `COc1ccc(C(c2ccc(OCCN(C)C)cc2)c2cc3ccccc3c3ccccc23)cc1` (stereo unspecified) was run?
A: 62.6%

Q: `O=C(N/N=C/c1ccc(Cl)cc1)c1ccccc1Nc1cccc(C(F)(F)F)c1` was tested. Which growth did it give?
A: 60.3%

Q: With `CC(=O)O[C@@]12CO[C@@H]1C[C@H](O)[C@@]1(C)C(=O)[C@H](O)C3=C(C)[C@@H](OC(=O)[C@H](O)[C@@H](NC(=O)OC(C)(C)C)c4ccccc4)C[C@@](O)([C@@H](OC(=O)c4ccccc4)C12)C3(C)C` (stereo partly specified) as the compound, how does the growth read?
A: 7.26% (active)

Q: `CS(=O)(=O)c1nccc(-c2c(-c3cccc(OCCc4ccccc4)c3)nc3sccn23)n1` was tested. Which growth did it give?
A: 104%

Q: With `C(=N\Nc1ncnc2sc3c(c12)CCNC3)/c1cccc2ccccc12` as the compound, how does the growth read?
A: 113%

Q: With `CNS(=O)(=O)Oc1ccc(-c2sc3cc(OS(=O)(=O)NC)ccc3c2C(=O)c2ccc(OCCN3CCCCC3)cc2)cc1` as the compound, how does the growth read?
A: 83.6%

Q: For `CCCCC/C=C/C/C=C/CCCCCCCC1=NC(C)(C)CN1C(C)C`, which growth is on record?
A: 17.4%
